Among the test systems are NCI-H23 lung; NCI-H226 lung; NCI-H322M lung; HOP-62 NSCLC; NCI-H460 lung; NCI-H522 lung; A549/ATCC NSCLC; 786-0 renal; COLO 205 colon; DU-145 prostate.
Holding throughout (test): NCI-60 one-dose screen, 48 h (100 = growth as untreated, 0 = no growth, -100 = all killed)
What all share (settings): 10 µM

This is part of a sample that, as a whole, favours compounds with a hit. Of some 83,000 tested, about 20% had one in any assay.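 Interpretation: 100, growth as untreated; towards 0, rising growth inhibition; 0, no net growth; 0 to -100, cell death. Compounds scoring below 10 were considered active.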 A number with no mark means an inactive call. Active and inactive are the calls of the source.

Turning to `C#Cc1ccc(-n2c(/C=C/c3ccc4ccccc4n3)nc3ncccc3c2=O)cc1`, the growth in the assay with NCI-H23 lung is -44.9% (active); in the assay on NCI-H226 lung, -81.9% (active); with NCI-H322M lung, -45.1% (active); in the assay with HOP-62 NSCLC, -34% (active); in the assay on NCI-H460 lung it was -46.3% (active); in the assay on NCI-H522 lung, -73.9% (active). Moreover, the growth is -25.8% (active) in the assay on A549/ATCC NSCLC, 0.1% (active) with 786-0 renal, -94.9% (active) in the assay on COLO 205 colon and -37.6% (active) in the assay on DU-145 prostate.

`COc1ccc(S(=O)(=O)NCCCNc2nccc(-c3c(-c4ccc(F)cc4)nc4sccn34)n2)cc1`: the growth with NCI-H23 lung is 74.8%; in the assay on NCI-H226 lung, 68.9%; in the assay with NCI-H322M lung, 52.7%; with HOP-62 NSCLC it was 79.7%; with NCI-H460 lung it was 36.3%; in the assay with NCI-H522 lung, 59.3%. Besides, the growth in the assay with A549/ATCC NSCLC is 32%; with 786-0 renal, 72.4%; in the assay on COLO 205 colon, 26.9%; in the assay with DU-145 prostate, 58.8%.

As for `COc1ccc2c(c1)sc1nc(-c3ccccc3)c(-c3cccnc3)n12`, the growth in the assay on NCI-H23 lung is 88.4%; in the assay with NCI-H226 lung, 103%; with NCI-H322M lung, 113%; in the assay with HOP-62 NSCLC, 125%; in the assay with NCI-H460 lung, 102%; in the assay with NCI-H522 lung it was -22.7% (active). Moreover, the growth with A549/ATCC NSCLC was 94.1%; in the assay on 786-0 renal, 96.9%; with COLO 205 colon, 128%; in the assay on DU-145 prostate, 107%.

Consider `CN(C)c1ccc(Cc2ccc(N(C)C)cc2Cl)c(Cl)c1`, for which the growth in the assay with NCI-H23 lung is 97%; in the assay on NCI-H226 lung, 89.4%; in the assay on NCI-H322M lung, 99.3%; in the assay with HOP-62 NSCLC it was 105%; in the assay on NCI-H460 lung it was 98.4%; with NCI-H522 lung, 80.1%. Further, the growth in the assay on A549/ATCC NSCLC is 96.5%; with 786-0 renal, 112%; in the assay with COLO 205 colon, 108%; in the assay with DU-145 prostate, 103%.

As for `CCCN(CCC)CCC(O)c1cc2c(c3ccccc13)CCCC2` (centres undefined), the growth is 79.8% in the assay with NCI-H23 lung; 81.1% in the assay on NCI-H226 lung; 99.1% in the assay on NCI-H322M lung; 79.4% with HOP-62 NSCLC; 98.9% in the assay on NCI-H460 lung; 92.3% with A549/ATCC NSCLC. Moreover, the growth with 786-0 renal is 84.3%; with COLO 205 colon, 77%; in the assay with DU-145 prostate, 106%.

`COc1ccc(-c2nc(-c3nc4ccc(Cl)cc4[nH]3)c3ccccn23)cc1`: the growth with NCI-H23 lung is 84.1%; in the assay with NCI-H226 lung, -45.7% (active); in the assay on NCI-H322M lung, 54.6%; in the assay on HOP-62 NSCLC, -77.9% (active); in the assay on NCI-H460 lung, -24.1% (active); with A549/ATCC NSCLC, -37.4% (active). The growth with 786-0 renal was -72.7% (active); with COLO 205 colon, 76%; in the assay with DU-145 prostate, 25.6%.

With `C/C(N)=C(\C#N)C(=O)c1ccccc1`, the growth in the assay on NCI-H23 lung was 104%; in the assay with NCI-H226 lung, 98%; with NCI-H322M lung, 107%; in the assay on HOP-62 NSCLC, 105%; in the assay with NCI-H460 lung, 103%; in the assay with A549/ATCC NSCLC, 97.6%. Further, the figures for the growth in the assay on 786-0 renal, with COLO 205 colon and in the assay on DU-145 prostate were 106%, 105% and 110%, respectively.

For `Nc1ccccc1NC(=O)CCCCC(=O)Nc1ccc2c(c1)/C(=C/c1ccc[nH]1)C(=O)N2`, the growth with NCI-H23 lung was 89.6%; in the assay with NCI-H226 lung it was 52.2%; in the assay with NCI-H322M lung it was 63.3%; with HOP-62 NSCLC, 83%; in the assay on NCI-H460 lung, 73.9%; with A549/ATCC NSCLC, 92.9%. For the same compound, the growth in the assay with 786-0 renal was 90.2%; in the assay on COLO 205 colon, 87.4%; in the assay on DU-145 prostate it was 70.7%.

Turning to `CCN(CC)CCNc1ccc(CO)c2oc3cc(Cl)ccc3c(=O)c12`, the growth was 87.2% in the assay on NCI-H23 lung; 95.7% in the assay on NCI-H226 lung; 97.4% with NCI-H322M lung; 88.4% in the assay with HOP-62 NSCLC; 88.2% with NCI-H460 lung; 90.4% with A549/ATCC NSCLC. Also, the figures for the growth in the assay on 786-0 renal, with COLO 205 colon and with DU-145 prostate were 76%, 68.4% and 108%, respectively.

For `Fc1ccc2nc(-c3nc(-c4ccccc4)n4ccccc34)[nH]c2c1`, the growth in the assay on NCI-H23 lung was 57%; in the assay on NCI-H226 lung it was -11.9% (active); in the assay with NCI-H322M lung, -9.9% (active); in the assay on HOP-62 NSCLC it was -76.2% (active); in the assay with NCI-H460 lung it was -57% (active); in the assay with A549/ATCC NSCLC, -22.6% (active). Further, the growth in the assay with 786-0 renal was 0.317% (active); in the assay with COLO 205 colon it was 16.1%; in the assay on DU-145 prostate, -6.4% (active).

In the case of `O=C(O)CN1C(=O)c2cccc3cccc(c23)C1=O`, the growth in the assay with NCI-H23 lung was 101%; in the assay with NCI-H226 lung it was 96.5%; with NCI-H322M lung it was 102%; with HOP-62 NSCLC, 97.4%; in the assay with NCI-H460 lung, 110%; with A549/ATCC NSCLC, 95.4%. Further, the values for the growth with 786-0 renal, with COLO 205 colon and with DU-145 prostate were 91.7%, 105% and 117%, respectively.

On to `Cc1cccc(C)c1NC(=O)c1sc2nc3c(cc2c1N)C(=O)CCC3`, for which the growth was 65.6% in the assay with NCI-H23 lung; 83% in the assay on NCI-H226 lung; 46.4% in the assay on NCI-H322M lung; 112% with HOP-62 NSCLC; 25.4% in the assay on NCI-H460 lung; 35.6% in the assay on A549/ATCC NSCLC. Besides, the growth is 92.2% with 786-0 renal, 15.2% with COLO 205 colon and 93.2% with DU-145 prostate.

As to `O=C(Nc1ccncc1)C(=O)c1cn(S(=O)(=O)c2cc(Cl)cc(Cl)c2)c2ccccc12`, the growth was 70.3% with NCI-H23 lung; 74.2% in the assay with NCI-H226 lung; 99.6% in the assay on NCI-H322M lung; 71.7% with HOP-62 NSCLC; 87.3% with NCI-H460 lung; 85.3% in the assay on A549/ATCC NSCLC. The results for the growth with 786-0 renal, in the assay with COLO 205 colon and with DU-145 prostate were 72.5%, 104% and 66.5%, respectively.

As to `Cc1ccc(NC(=O)NC2CCCCC2)cc1`, the growth was 108% in the assay with NCI-H23 lung; 95.5% in the assay with NCI-H226 lung; 92.2% in the assay on NCI-H322M lung; 96.1% with HOP-62 NSCLC; 102% in the assay with NCI-H460 lung; 91.5% with A549/ATCC NSCLC. The growth is 98.6% with 786-0 renal, 105% in the assay with COLO 205 colon and 114% in the assay on DU-145 prostate.

For the compound `O=S(=O)(Nc1ccccn1)c1ccc(N=Nc2ccc(O)c3ncccc23)cc1`, the growth was 14.5% with NCI-H23 lung; 21.3% in the assay with NCI-H226 lung; -11.8% (active) in the assay with NCI-H322M lung; 7.27% (active) in the assay with HOP-62 NSCLC; 5.48% (active) in the assay with NCI-H460 lung; -6.8% (active) in the assay with A549/ATCC NSCLC. The growth in the assay with 786-0 renal is 21.4%; in the assay with COLO 205 colon, 108%; with DU-145 prostate, 27.6%.

The values above are taken from PubChem BioAssay (NCI).
